These results are taken from PubChem BioAssay (Tox21).

Records with an inconclusive call do not appear. A number with no mark means an inactive call. Unless noted, calls come from the whole dose curve; as a rule, active = well fitted cell-killing curve with a large enough effect in the repeat runs; inconclusive = weak or mixed curves; inactive = no such curve, though single readings can be large or run the other way.
% is set by controls: 0 for no effect and ±100 for the full control effect.

Test system in the first experiment: not listed separately
Kind of experiment: qHTS assay to identify small molecule agonists of the peroxisome proliferator-activated receptor delta (PPARd) signaling pathway - cell viability counter screen (AID 743211). Note: nearly all actives have a fitted effect of over 55% in size. To be noted: PPARd-bla HEK293H viability, CellTiter-Glo luminescence, 17 h; series mostly up to 62.6 µM; activity change, negative = cytotoxicity: at the top concentration. The procedure, abridged:
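Luminescent ATP viability assay (CellTiter-Glo, 30 min RT) in UAS-bla HEK293H cells carrying the PPAR delta reporter construct, 3000 cells/well, after a 17 h compound treatment at 37 C.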
(In general: In qHTS, concentration-response curves come from the screen itself.)
On to `CCCCCCC(CCCCCCCCCCC(=O)OCC(COC(C)=O)OC(C)=O)OC(C)=O` (centres undefined), for which the “activity change, negative = cytotoxicity” value was -24.9%. Same read-out and setting: in the case of `NC(=O)Nc1nc2ccccc2[nH]1` it was 2.77%. Regarding `Cc1nc(-c2ccc(OCC(C)C)c(C#N)c2)sc1C(=O)O`, the “activity change, negative = cytotoxicity” value is 15.2%. Still for that read-out and setting: then `CC(C)[C@H](N)C(=O)OCCOCn1cnc2c(=O)[nH]c(N)nc21`, with -20.1%; and `O=C(O)C(O)[C@H](O)[C@@H](O)[C@H](O)[C@H](O)CO` (some centres undefined), with 4.17% [at 81.1 µM]; and `CC(O)CN(CCCN(C)C)CCCN(C)C` (centres undefined), with 1.42%. Same read-out and setting: then `Cc1cc(C)c(NC(=O)CN(CC(=O)O)CC(=O)O)c(C)c1Br`, with 0.579%; and `CCCC=O`, with 0.181%; and `CC(C)(O)C(=O)c1ccc(OCCO)cc1`, with 3.53%. On the same count and under the same terms, in the case of `CC(C)(O)c1ccccc1` it was 3.82%; in that of `CCc1cc(S(=O)(=O)O)c2cc(C(C)C)cccc1-2`, -0.697%; in that of `Cc1onc(-c2ccccc2)c1-c1ccc(S(N)(=O)=O)cc1`, 1.87%.

In the case of `O=C(O)c1cccc(C(=O)O)n1`, the “activity change, negative = cytotoxicity” value is 0.409%. Still for that read-out and setting: in the case of `CCCCCC[C@@H](CCC)C(=O)O` it was 1.6%; in that of `Cc1cc(C)cc(OCC2CNC(=O)O2)c1` (centres undefined), 0.684%; in that of `NC(=O)c1ncn([C@@H]2O[C@H](CO)[C@@H](O)[C@H]2O)c1O`, -6.97%.

Turning to `NCCN1CCNC1=O`, the “activity change, negative = cytotoxicity” value was 4.25%. Still for that read-out and setting: in the case of `O=C(O)/C=C/c1ccc(Cn2ccnc2)cc1` it was 14.7%. Same read-out and setting: in the case of `CSc1ccc(C=O)cc1` it was 5.88%; in that of `C=CCSCC1Nc2cc(Cl)c(S(N)(=O)=O)cc2S(=O)(=O)N1` (centres undefined), 2.1%; in that of `C[C@H]1O[C@@H](n2cc(F)c(=O)[nH]c2=O)[C@H](O)[C@@H]1O`, 1.8%. The same measure, in the same setting: in the case of `Cc1c(F)cc2c(=O)c(C(=O)O)cn3c2c1CCC3C` (centres undefined) it was 0.776%. On to `CCCOCC(C)OCC(C)O` (centres undefined), for which the “activity change, negative = cytotoxicity” value was 3.79% [at 81.1 µM]. Still for that read-out and setting: then `C#CC(O)CCCCC` (centres undefined), with -18.1% [at 81.1 µM]; and `CC(C)N1C(=O)c2ccccc2C1=O`, with 11.7%. On the same count and under the same terms, in the case of `O=S(=O)(O)c1ccccc1O` it was 1.91%; in that of `CC(CCO)CCCC(C)(C)O` (centres undefined), 1.14%. Same read-out and setting: in the case of `CC1(C)OC(=O)Nc2ccc(Br)cc21` it was 2.31%; in that of `CCCCCCCCN(C)CCCCCCCC`, 0.364% [at 81.1 µM]. As to `CC(C)COC(=O)c1ccccc1O`, the “activity change, negative = cytotoxicity” value was -22.8%. Same read-out and setting: then `CCCCC=O`, with 3.43%.

The next experiment deals with Peroxisome proliferator-activated receptor delta (Homo sapiens) (UniProt Q03181). Kind of experiment: qHTS assay to identify small molecule agonists of the peroxisome proliferator-activated receptor delta (PPARd) signaling pathway (AID 743212; calls by dose curve). To be noted: HEK293H PPARd-UAS-bla, beta-lactamase FRET ratio, 17 h; series mostly up to 62.6 µM; activation: at the top concentration. The procedure, abridged: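 HEK293H UAS-bla reporter cells, human PPARd system; compounds delivered in DMSO after 5 h plating, then at 37 C. Beta-lactamase FRET read, 2 h RT substrate step.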
Peroxisome proliferator-activated receptor delta (Homo sapiens), sequence (Q03181 whole entry, looked up): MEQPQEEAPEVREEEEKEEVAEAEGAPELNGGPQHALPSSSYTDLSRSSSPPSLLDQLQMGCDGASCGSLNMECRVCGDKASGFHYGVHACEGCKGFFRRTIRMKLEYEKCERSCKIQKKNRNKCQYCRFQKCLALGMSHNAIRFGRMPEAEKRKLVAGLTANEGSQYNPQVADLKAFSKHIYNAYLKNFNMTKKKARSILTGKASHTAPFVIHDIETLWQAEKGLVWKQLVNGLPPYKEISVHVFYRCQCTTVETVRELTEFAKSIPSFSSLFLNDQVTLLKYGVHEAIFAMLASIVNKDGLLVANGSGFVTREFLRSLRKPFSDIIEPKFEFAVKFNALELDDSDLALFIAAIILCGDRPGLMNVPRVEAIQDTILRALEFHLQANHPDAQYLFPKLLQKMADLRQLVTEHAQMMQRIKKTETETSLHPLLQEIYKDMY
In the case of `Cc1ncc(CSSCc2cnc(C)c(O)c2CO)c(CO)c1O`, the “activation” value was 1.75%. The same measure, in the same setting: then `CCCC=O`, with -6.13%; and `CC(C)(O)C(=O)c1ccc(OCCO)cc1`, with -0.58%; and `N#CCc1ccccc1[N+](=O)[O-]`, with 0.679%.

For the compound `O=C1C(CCS(=O)c2ccccc2)C(=O)N(c2ccccc2)N1c1ccccc1` (centres undefined), the “activation” value is 0.694%. On to `CCOC(=O)Cn1c(=O)sc2cccc(Cl)c21`, for which the “activation” value was -0.0979%. Same read-out and setting: in the case of `NCCN1CCNC1=O` it was 0.111%; in that of `O=C(O)/C=C/c1ccc(Cn2ccnc2)cc1`, -1.11%; in that of `CCC(C)(C)C1CCC(OC)CC1` (centres undefined), 1.64%. For the compound `Cc1c(F)cc2c(=O)c(C(=O)O)cn3c2c1CCC3C` (centres undefined), the “activation” value is -5.32%. The same measure, in the same setting: then `C#CC(O)CCCCC` (centres undefined), with -2.1% [at 81.1 µM]; and `NS(=O)(=O)c1cc2c(cc1Cl)NC(CSCc1ccccc1)=NS2(=O)=O`, with -6.89%.

As for `CC(=O)c1ccc(C)cc1`, the “activation” value is -2.73%.
